The text below walks through data of PubChem BioAssay (NCI).

Compounds without any hit were thinned out: in the full panel of roughly 83,000, 20% have a hit.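 48-hour exposure, single concentration, 96-well plates; percent growth endpoint where 0 means no net growth. Active: below 10.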 A number with no mark means an inactive call. Activity calls are given as the source filed them.

Common to all, as to experiment: NCI-60 one-dose screen, 48 h (100 = growth as untreated, 0 = no growth, -100 = all killed)
The test system of assay [1] is DU-145 prostate. As to conditions: 10 µM unless noted.
For assay [2], the system named is K-562 leukemia. The note with it: 10 µM unless noted.
Assay [3] has as its system MALME-3M melanoma. As to conditions: 10 µM unless noted.
Assay [4] deals with MDA-MB-231 breast. As to conditions: 10 µM unless noted.
In assay [5] the test system is RXF 393 renal. The note with it: 10 µM unless noted.
For assay [6], the system named is SF-268 CNS. As to conditions: 10 µM unless noted.
Assay [7] relates to SF-295 CNS. As to conditions: 10 µM unless noted.
The test system of assay [8] is SF-539 CNS. As to conditions: 10 µM unless noted.
Assay [9] concerns UACC-257 melanoma. As to conditions: 10 µM.
Assay [10] deals with M14 melanoma. The note with it: 10 µM unless noted.

Take `Cc1cn(-c2cc(NC(=O)c3cncc(C#Cc4cnc5ccc(O[C@@H]6CCOC6)nn45)c3)cc(C(F)(F)F)c2)cn1`: the growth in [1] is -86.5% (active); in assay [2] it was -17.6% (active); in assay [3], -83% (active); in assay [4], -35.5% (active); in [5], -91.5% (active); in assay [6], -42.1% (active). For the same compound, the growth in assay [7] was -21.7% (active); in assay [8], -90.5% (active); in [9], -19% (active); in assay [10], -96.2% (active).

In the case of `COc1cccc(/C=C/C(=O)c2ccc(NC(=O)COc3cccc4cccnc34)cc2)c1`, the growth in assay [1] is 90.2%; in [2] it was 82.1%; in [3], 108%; in assay [4] it was 98.4%; in assay [5], 107%; in assay [6], 96.3%. Moreover, the growth in assay [7] is 96.6%; in [8] it was 101%; in assay [9], 103%; in assay [10] it was 104%.

As for `COc1cc([C@H]2OC[C@H]3[C@@H]2CO[C@@H]3c2ccc(O)c(OC)c2)ccc1O`, the growth in assay [1] is 94.8%; in assay [2] it was 99.4%; in [3], 106%; in assay [4] it was 65.2%; in [5] it was 76.2%; in assay [6] it was 91.1%. The growth in assay [7] is 108%; in assay [8], 91.1%; in [9] it was 113%; in assay [10] it was 102%.

In the case of `O=S(=O)(Nc1cc(Cl)cc(Cl)c1)c1ccc(-c2cnc(C3CC3)o2)cc1`, the growth is 22.3% in assay [1]; 14.4% in [2]; 60.4% in assay [3]; 47.5% in assay [4]; 8.4% (active) in [5]; 66.6% in [6]. For the same compound, the growth is 17.4% in assay [7], 13.7% in assay [8], 75.1% in [9] and 19.9% in assay [10].

As for `COc1cc(-c2noc(C[C@@H](NC(=O)OCc3ccccc3)C(C)C)n2)cc(OC)c1OC`, the growth in assay [1] is 108%; in assay [2] it was 94.4%; in assay [3], 94.4%; in [4] it was 92.1%; in [5], 102%; in [6] it was 97.5%. Besides, the growth in [7] was 105%; in assay [8], 102%; in assay [9], 98.5%; in assay [10], 100%.

As for `COc1ccc(Cn2cc3c(c2-c2cc(OC)c(OC)c(OC)c2)CCCc2cnoc2-3)cc1`, the growth in [1] was 17.4%; in assay [2] it was 10.2%; in [3] it was 57.5%; in assay [4], 32.4%; in assay [5], -2.75% (active); in assay [6] it was 57.7%. Also, the growth was 5.29% (active) in [7], 2.82% (active) in assay [8], 81.5% in [9] and 2.98% (active) in [10].

As for `CN(C)c1ccc(/C=N/Nc2nc(N/N=C/c3ccc(N(C)C)cc3)nc(N3CCOCC3)n2)cc1`, the growth in assay [1] was 92.7%; in assay [2], 6.35% (active); in [3] it was 114%; in [4], 99.5%; in assay [5] it was 93.1%; in assay [6] it was 97.8%. Moreover, the growth in assay [7] was 13.8%; in assay [8], 96.7%; in assay [9], 103%; in assay [10], 103%.

For the compound `CCOC(=O)c1c(NCC(=O)Nc2cccc(Cl)c2)sc2c1CCCC2`, the growth is 93.8% in assay [1]; 66% in [2]; 82.8% in assay [3]; 86.5% in [4]; 87.3% in assay [5]; 84.8% in assay [6]. In addition, the growth in assay [7] is 80.1%; in assay [8], 92.5%; in [9], 99.1%; in assay [10], 83.2%.

As to `COc1ccc(Cn2cc3c(c2-c2ccccc2)CCCc2cnoc2-3)cc1`, the growth was 78.9% in [1]; 28.5% in [2]; 41.9% in [3]; 60.8% in [4]; 76.4% in assay [5]; 73.1% in assay [6]. For the same compound, the growth in assay [7] is 30%; in assay [8], 52.6%; in assay [9], 76%; in assay [10] it was 40.5%.

With `CCn1c2ccc(/C=N/OCCCN(C)C)cc2c2cc(/C=N/OCCCN(C)C)ccc21`, the growth in assay [1] was 17.1%; in assay [2], -17.5% (active); in assay [3] it was -88.3% (active); in [4], -9.87% (active); in assay [5], -73.3% (active); in assay [6], 79.1%. The growth was -66.5% (active) in [7], -80.4% (active) in [8], -67.1% (active) in [9] and -84.4% (active) in assay [10].

For `COc1cc(CNC(=O)/C=C/c2ccccc2)ccc1OCC(=O)NO`, the growth in assay [1] is 103%; in assay [2], 88.9%; in assay [3] it was 84.9%; in [4] it was 98.4%; in assay [5] it was 111%; in assay [6], 101%. Also, the growth in [7] is 102%; in assay [8] it was 100%; in assay [9], 91.5%; in assay [10], 100%.

Take `CS(=O)(=O)c1nccc(-c2c(-c3ccc(F)c(OCc4ccccc4)c3)nc3sccn23)n1`: the growth is -64% (active) in [1]; 75.9% in assay [2]; 115% in assay [3]; 93.1% in assay [4]; 94.7% in assay [5]; 104% in assay [6]. Moreover, the growth in assay [7] was 98.5%; in assay [8], 95.1%; in [9] it was 17.8%; in assay [10] it was 51.7%.

`CCOC(=O)C1=C(C)Nc2nnc(Nc3ccccc3)n2C1c1ccccc1` (stereo not given): the growth in assay [1] is 81.6%; in assay [2] it was 57%; in [3], 75.3%; in assay [4], 65.7%; in [5] it was 80%; in [6] it was 81.9%. Also, the growth was 96.6% in assay [7], -3.55% (active) in assay [8], 97% in [9] and 100% in assay [10].
